The campaign covered roughly 5,500 compounds. About 2,000 (36%) were called active. About 18% were inconclusive and are not listed. No stated cut-off is given here; in the data, active means normalized growth mostly below about 0.91 (no sharp cut-off); inconclusive means no clear call, values can overlap the other calls; inactive means mostly above about 0.92. The list shows a part of the results.
Assay: chemical genetic growth profiling, strain panel (AID 1159580);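 further: tested at 20 µM; growth read once vehicle control cultures reached saturation at 30 °C; 1 = growth at the plate median or of vehicle wells; lower values mean less growth of the strain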
Conditions: S. cerevisiae deletion strains, growth OD
[1] = locus YHR030C, strain SLT2, active compounds read low
[2] = locus YHR079C, strain IRE1, active compounds read low
[3] = locus YJL095W, strain BCK1, active compounds read low
[4] = locus YJR066W, strain TOR1, active compounds read low
[5] = locus YLR113W, strain HOG1, active compounds read low
[6] = locus YNL183C, strain NPR1, active compounds read low
[7] = locus YOR231W, strain MKK1, active compounds read low
[8] = locus YPL256C, strain CLN2, active compounds read low

Measured: normalized growth

CCC(COC(=O)c1cc(OC)c(OC)c(OC)c1)(c1ccccc1)N(C)C (stereo unspecified)
inactive: locus YAL021C, strain ccr4, active compounds read low 0.969 | locus YAL026C, strain drs2, active compounds read low 0.994 | locus YAL030W, strain snc1, active compounds read low 0.985 | locus YBL061C, strain skt5, active compounds read low 0.993 | locus YBR009C, strain hhf1, active compounds read low 1.01 | locus YBR023C, strain chs3, active compounds read low 0.98 | locus YBR171W, strain sec66, active compounds read low 0.961 | locus YBR231C, strain swc5, active compounds read low 0.985 | locus YBR279W, strain paf1, active compounds read low 0.975 | locus YCL011C, strain gbp2, active compounds read low 0.969 | locus YCL016C, strain dcc1, active compounds read low 0.99 | locus YCL061C, strain MRC1, active compounds read low 0.987 | locus YCL069W, strain vba3, active compounds read low 0.988 | locus YCR088W, strain abp1, active compounds read low 0.979 | locus YDL005C, strain med2, active compounds read low 0.977 | locus YDL040C, strain nat1, active compounds read low 0.978 | locus YDR001C, strain nth1, active compounds read low 0.974 | locus YDR069C, strain doa4, active compounds read low 0.992 | locus YDR137W, strain rgp1, active compounds read low 0.925 | locus YDR159W, strain sac3, active compounds read low 0.986 | locus YDR195W, strain ref2 0.984 | locus YDR297W, strain sur2, active compounds read low 0.971 | locus YDR334W, strain swr1, active compounds read low 0.938 | locus YDR335W, strain msn5, active compounds read low 0.969 | locus YDR392W, strain spt3, active compounds read low 0.753 | locus YEL003W, strain gim4, active compounds read low 0.967 | locus YEL037C, strain rad23, active compounds read low 0.983 | locus YEL061C, strain CIN8 (second series), active compounds read low 0.985 | locus YER015W, strain faa2, active compounds read low 0.986 | locus YER016W, strain bim1, active compounds read low 0.983 | locus YER111C, strain swi4, active compounds read low 0.983 | locus YER155C, strain BEM2 (second series), active compounds read low 0.97 | locus YFR010W, strain ubp6, active compounds read low 0.984 | locus YGL167C, strain pmr1, active compounds read low 0.976 | locus YGL173C, strain kem1, active compounds read low 0.985 | locus YGL227W, strain vid30, active compounds read low 0.99 | locus YGL240W, strain doc1, active compounds read low 0.972 | locus YGL253W, strain hxk2, active compounds read low 0.994 | locus YHR013C, strain ard1, active compounds read low 0.937 | locus YHR027C, strain rpn1, active compounds read low 0.969 | [1] 0.976 | [2] 0.985 | locus YHR142W, strain chs7, active compounds read low 0.952 | locus YJL092W, strain hpr5, active compounds read low 0.973 | locus YJL095W, strain BCK1 (second series), active compounds read low 0.981 | [3] 0.98 | locus YJL115W, strain asf1, active compounds read low 0.957 | locus YJL129C, strain trk1, active compounds read low 0.938 | locus YJL154C, strain vps35, active compounds read low 0.979 | locus YJL164C, strain tpk1, active compounds read low 0.966 | locus YJL166W, strain qcr8, active compounds read low 0.969 | locus YJL187C, strain SWE1, active compounds read low 0.988 | [4] 0.924 | locus YKL160W, strain elf1, active compounds read low 0.959 | locus YKR026C, strain gcn3, active compounds read low 0.983 | locus YKR091W, strain srl3, active compounds read low 0.976 | locus YLL001W, strain dnm1, active compounds read low 0.985 | locus YLL026W, active compounds read low 0.975 | locus YLL041C, strain sdh2, active compounds read low 0.964 | locus YLR027C, strain aat2, active compounds read low 0.974 | [5] 0.995 | locus YLR221C, strain rsa3, active compounds read low 0.951 | locus YLR258W, strain gsy2, active compounds read low 0.991 | locus YLR262C, strain YPT6 (second series), active compounds read low 0.933 | locus YLR320W, strain mms22, active compounds read low 0.942 | locus YLR342W, strain FKS1, active compounds read low 0.983 | locus YLR357W, strain rsc2, active compounds read low 0.966 | locus YLR370C, strain arc18, active compounds read low 0.997 | locus YLR384C, strain iki3, active compounds read low 0.976 | locus YML120C, strain ndi1, active compounds read low 0.957 | locus YMR058W, strain fet3, active compounds read low 0.979 | locus YMR125W, strain sto1, active compounds read low 0.97 | locus YMR129W, active compounds read low 0.978 | locus YMR205C, strain PFK2, active compounds read low 1.02 | locus YMR231W, strain pep5, active compounds read low 0.999 | locus YNL071W, strain lat1, active compounds read low 0.921 | [6] 0.939 | locus YNL209W, strain ssb2, active compounds read low 0.98 | locus YNL248C, strain rpa49, active compounds read low 0.945 | locus YNL322C, strain KRE1 (second series), active compounds read low 0.972 | locus YNR049C, strain mso1, active compounds read low 0.973 | locus YOR001W, strain rrp6, active compounds read low 0.913 | locus YOR070C, strain gyp1, active compounds read low 0.978 | locus YOR080W, strain dia2, active compounds read low 0.977 | locus YOR083W, strain WHI5, active compounds read low 0.952 | locus YOR106W, strain vam3, active compounds read low 0.957 | [7] 0.988 | locus YOR265W, strain rbl2, active compounds read low 0.976 | locus YOR270C, strain vph1, active compounds read low 0.955 | locus YOR290C, strain snf2, active compounds read low 0.925 | locus YPL051W, strain arl3, active compounds read low 0.954 | locus YPL078C, strain atp4, active compounds read low 0.946 | locus YPL106C, strain sse1, active compounds read low 0.941 | locus YPL240C, strain hsp82, active compounds read low 0.961 | [8] 0.966

COc1cc(C(=O)Oc2c(Cl)cc(Cl)cc2C=Nc2ccc([N+](=O)[O-])cc2C#N)cc(OC)c1OC
inactive: locus YAR019C, strain CDC15, active compounds read low 0.988 | locus YBL105C, strain PKC1, active compounds read low 0.972 | locus YBR135W, strain CKS1, active compounds read low 0.969 | locus YBR136W, strain MEC1, active compounds read low 0.988 | locus YBR160W, strain CDC28, active compounds read low 0.974 | locus YDL017W, strain CDC7, active compounds read low 0.974 | locus YDL028C, strain MPS1, active compounds read low 0.977 | locus YDL101C, strain DUN1, active compounds read low 0.987 | locus YDL108W, strain KIN28, active compounds read low 0.982 | locus YDL132W, strain cdc53, active compounds read low 0.967 | locus YDR052C, strain DBF4, active compounds read low 0.989 | locus YDR054C, strain cdc34, active compounds read low 0.968 | locus YDR226W, strain ADK1, active compounds read low 0.978 | locus YFL009W, strain cdc4, active compounds read low 0.961 | locus YFL029C, strain CAK1, active compounds read low 0.983 | locus YFR003C, strain YPI1, active compounds read low 0.975 | locus YFR028C, strain CDC14, active compounds read low 0.973 | locus YIL147C, strain SLN1, active compounds read low 0.979 | locus YJL128C, strain PBS2, active compounds read low 0.928 | locus YJR016C, strain ILV3, active compounds read low 0.986 | locus YJR066W, strain TOR1 (second series), active compounds read low 0.812 | locus YKL193C, strain SDS22, active compounds read low 0.965 | locus YMR001C, strain CDC5, active compounds read low 0.98 | locus YMR277W, strain FCP1, active compounds read low 0.97 | locus YNL006W, strain LST8, active compounds read low 0.991 | locus YNL161W, strain CBK1, active compounds read low 0.98 | locus YNL207W, strain RIO2, active compounds read low 0.981 | locus YNL222W, strain SSU72, active compounds read low 0.975 | locus YOL078W, strain AVO1, active compounds read low 0.975 | locus YOR329C, strain SCD5, active compounds read low 0.971 | locus YPL209C, strain IPL1, active compounds read low 0.976 | locus YPR025C, strain CCL1, active compounds read low 0.963 | locus YPR106W, strain ISR1, active compounds read low 0.971 | locus YPR111W, strain DBF20, active compounds read low 0.945 | strain NNK1, active compounds read low 0.979 | strain TSCII, active compounds read low 0.98
active: locus YDL214C, strain PRR2, active compounds read low 0.56 | locus YDR477W, strain SNF1, active compounds read low 0.598 | locus YER123W, strain YCK3, active compounds read low 0.352 | locus YER133W, strain GLC7, active compounds read low 0.553 | locus YFR019W, strain FAB1, active compounds read low 0.593 | locus YGR040W, strain KSS1, active compounds read low 0.622 | locus YGR052W, strain FMP48, active compounds read low 0.508 | locus YGR092W, strain DBF2, active compounds read low 0.302 | [1] 0.324 | [2] 0.371 | locus YHR082C, strain KSP1, active compounds read low 0.497 | locus YHR205W, strain SCH9, active compounds read low 0.429 | [3] 0.408 | locus YJL157C, strain FAR1, active compounds read low 0.565 | [4] 0.366 | locus YKL048C, strain ELM1, active compounds read low 0.765 | locus YKL067W, strain YNK1, active compounds read low 0.558 | locus YKL101W, strain HSL1, active compounds read low 0.654 | locus YKL203C, strain TOR2, active compounds read low 0.678 | [5] 0.458 | locus YLR133W, strain CKI1, active compounds read low 0.543 | locus YLR403W, strain SFP1, active compounds read low 0.439 | locus YML070W, strain DAK1, active compounds read low 0.544 | locus YMR205C, strain PFK2 (second series), active compounds read low 0.59 | locus YNL020C, strain ARK1, active compounds read low 0.503 | [6] 0.465 | locus YNL307C, strain MCK1 (second series), active compounds read low 0.5 | locus YOL136C, strain PFK27, active compounds read low 0.492 | locus YOR061W, strain CKA2, active compounds read low 0.439 | locus YOR119C, strain RIO1, active compounds read low 0.549 | [7] 0.46 | locus YPL031C, strain PHO85, active compounds read low 0.572 | locus YPL153C, strain RAD53, active compounds read low 0.581 | locus YPL204W, strain HRR25, active compounds read low 0.548 | [8] 0.431
